# PAFAH1B3 inh: blocks human PAF acetylhydrolase 1B catalytic subunit 3. Q15102. recombinant PAFAH1B3, FP-rhodamine probe, fluorescence polarization. inhibition, % at 3.39 µM. 340,000 tested, 0.28% active;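 active = inhibition above the screen-wide average of all tested compounds plus 3 SD, cut at about 25% in these data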;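 note: 0% = enzyme with DMSO only and 100% = wells lacking PAFAH1B3 protein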
# PAFAH2 FP inh: inhibitors of human PAFAH2; inhibition, % at 3.39 µM; AID 492956; recombinant PAFAH2, FP-rhodamine activity probe, fluorescence polarization; 340,000 tested, 0.99% active; Q99487;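 active = inhibition above the mean over all tested compounds plus 3 SD, cut at about 30% in these data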;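 note: inhibitors block probe labeling of enzyme so polarization drops; 0% = enzyme with DMSO and 100% = wells lacking PAFAH2 protein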
# PME-1 inh: PME-1 (human) inhibition; Q9Y570; recombinant PME-1, FP-Rh probe fluorescence polarization; inhibition, % at 5.9 µM; 320,000 tested, 0.53% active;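 active = inhibition above the campaign mean of all compounds plus 3 SD, cut at about 26% in these data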;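 note: competitive labeling of PME-1 active site by serine hydrolase directed probe; 0% = PME-1 with DMSO and 100% = wells lacking PME-1 enzyme; inhibitors block probe labeling so polarization falls and inhibition rises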
# Target sequence (Q9Y570 whole entry, looked up): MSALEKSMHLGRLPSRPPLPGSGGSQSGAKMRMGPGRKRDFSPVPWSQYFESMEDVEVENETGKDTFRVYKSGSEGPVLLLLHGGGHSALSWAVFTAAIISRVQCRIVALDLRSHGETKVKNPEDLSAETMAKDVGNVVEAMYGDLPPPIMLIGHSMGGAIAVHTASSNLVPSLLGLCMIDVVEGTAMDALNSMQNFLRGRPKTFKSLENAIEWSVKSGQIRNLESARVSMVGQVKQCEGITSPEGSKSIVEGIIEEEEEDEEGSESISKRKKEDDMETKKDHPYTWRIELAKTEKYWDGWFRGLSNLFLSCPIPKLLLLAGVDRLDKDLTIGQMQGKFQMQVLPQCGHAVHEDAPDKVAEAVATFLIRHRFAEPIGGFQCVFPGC
# pPAFAH FP inh: inhibitors of human plasma PAF acetylhydrolase (pPAFAH); 330,000 tested, 1.5% active; inhibition, % at 3.39 µM; Q13093; recombinant pPAFAH, FP-rhodamine probe fluorescence polarization;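 active = inhibition above the mean inhibition across the screen plus 3 SD, cut at about 25% in these data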;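 note: inhibitors block binding of the rhodamine activity-based probe so polarization drops; 0% = enzyme with DMSO and 100% = wells lacking pPAFAH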
# PAFAH1B2 FP inh: PAFAH1B2 (human) inhibition. recombinant PAFAH1B2, FP-rhodamine activity probe, fluorescence polarization. inhibition, % at 3.39 µM. 340,000 tested, 1.2% active. AID 492953;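 active = inhibition above the mean of all tested compounds plus 3 SD, cut at about 24% in these data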;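 note: 0% = enzyme with DMSO and 100% = wells lacking PAFAH1B2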
# Target sequence (P68402 whole entry, looked up): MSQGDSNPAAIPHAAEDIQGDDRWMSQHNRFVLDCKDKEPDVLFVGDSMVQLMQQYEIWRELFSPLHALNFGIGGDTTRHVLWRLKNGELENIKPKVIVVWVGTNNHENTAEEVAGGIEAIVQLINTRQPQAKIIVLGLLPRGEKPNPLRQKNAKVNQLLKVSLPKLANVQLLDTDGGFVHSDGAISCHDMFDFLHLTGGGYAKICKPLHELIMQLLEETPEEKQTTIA
# Fam108B counter: blocks mouse Fam108B hydrolase in RBBP9 counter-screen; recombinant Fam108B, FP-Rh probe fluorescence polarization; inhibition, % at 9.51 µM; 300,000 tested, 0.33% active; AID 1947;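 active = inhibition above the screen mean inhibition plus 3 SD, computed separately per campaign, cut at about 18% in these data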;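 note: inhibitors lower polarization as less probe binds the enzyme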
# Fam108b confirm: confirmation of mouse Fam108b serine hydrolase inhibitors | shares compounds with Fam108B counter | recombinant Fam108b, FP-Rh probe fluorescence polarization | inhibition, % at 9.51 µM | 930 tested, 44% active;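 active = inhibition above a limit from the primary screen, the mean over all compounds plus 3 SD, cut at about 19% in these data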;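 note: 0% = median of active Fam108b wells and 100% = catalytically dead S170A mutant; inhibitors free the probe so polarization falls as inhibition rises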
# Fam108b ABPP HTS: mouse ABHD17B inhibition; shares compounds with Fam108B counter; recombinant Fam108b, gel-based ABPP, fluorophosphonate probe; inhibition, % at 20 µM; 260 tested, 44% active; AID 588649; in the data active = inhibition above about 40%
# Active calls of the source: *; · = not tested or not shown. The list is not random: actives were taken first. Their share in the collection is about 2.8%.
SMILES,PAFAH1B3 inh,PAFAH2 FP inh,PME-1 inh,pPAFAH FP inh,PAFAH1B2 FP inh,Fam108B counter,Fam108b confirm,others
CCCCc1cc(=O)oc2cc(C)cc(OCC(=O)Nc3ccccn3)c12,1,-4,9,0,8,7,·,
CCCOc1ccc(/C(CC)=N/NC(=O)C2(C)CC2(Br)Br)cc1 (centres undefined),9,-5,25,10,2,41*,3,
CCCc1ccc(C2C3=C(CC(C)(C)CC3=O)NC3=C2C(=O)c2ccccc23)cc1 (centres undefined),9,6,4,6,12,24*,1,
CCCCCCCCOc1ccc(C2OC34CCCCC3C(C#N)(C#N)C2(C#N)C(=N)O4)cc1 (centres undefined),22,34*,20,30*,27*,19*,-5,
CC(C)c1ccc(S(=O)(=O)/N=C2/C=C(Sc3ncn[nH]3)C(=O)c3ccccc32)cc1,49*,51*,42*,9,46*,58*,36*,
COc1ccc(CNC(=O)COC(=O)/C=C/c2ccc(Cl)cc2)cc1,10,5,-2,1,0,-2,·,
Cn1c(N)c(C(=O)COC(=O)c2ccccc2C(=O)c2ccc(Cl)cc2)c(=O)n(C)c1=O,5,2,·,-12,5,·,·,
CC1CCCN(S(=O)(=O)c2ccc(NC(=O)[C@@H]3CCCN3C(=O)c3cccs3)cc2)C1 (some centres undefined),11,-2,4,30*,1,·,·,
NC(=O)Nc1ccccc1C(=O)N1CCC(O)(c2ccc(Cl)cc2)CC1,3,-4,6,1,4,43*,1,
Cc1c(CCC(=O)O)c(=O)oc2c(C)c3occ(-c4ccc(Br)cc4)c3cc12,7,11,·,·,5,·,·,
CCOCCCNC(=O)c1oc2ccc3c(c2c1C)C(O)CC(C)(C)O3 (centres undefined),4,-5,·,·,3,·,·,
COc1cc(CC(=O)OCC(=O)N2CCCCC2C)cc(OC)c1OC (centres undefined),5,3,1,0,4,-5,·,
Cc1cc(C)c(S(=O)(=O)N(CC(=O)N2CCCC2)C2CCCCC2)c(C)c1,11,2,1,4,1,2,·,
CC(C)(C)C(=O)Nc1cc2c3c(c1)CCC(=O)N3CCC2,8,-1,5,2,0,0,·,
Cc1ccc(NCc2ccccc2F)cc1,1,-6,-6,22,6,19*,1,
CCCn1c(=N)n(CC(=O)c2ccc([N+](=O)[O-])cc2)c2ccccc21,10,2,14,11,2,24*,2,
O=C(Nc1cc(S(=O)(=O)N2CCOCC2)ccc1N1CCCC1)c1cnccn1,17,3,6,7,3,18*,23*,
O=[N+]([O-])c1ccc(O)c(/C=N\N=C2c3ccccc3-c3ccccc32)c1,17,24,13,21,6,21*,6,
O=C(Nc1ccc(-n2cnnn2)cc1)c1cccc(S(=O)(=O)N2CCCC2)c1,-1,-6,-1,-4,1,·,·,
N#Cc1ccc(C(=O)Nc2cccc3ccccc23)c(F)c1,11,-2,-2,1,5,1,·,
Cc1cccc2c(N=Nc3ccc(S(=O)(=O)Nc4cccc(Cl)c4)cc3[N+](=O)[O-])c(O)[nH]c12,21,8,32*,28*,26*,36*,28*,
CCc1ccc([C@H]2C(C(=O)O)=C[C@@H](C(C)(C)C)N2S(=O)(=O)c2ccc(C)cc2)cc1,-5,-2,·,6,18,·,·,
COc1ccc(-c2csc3nc(-c4ccccc4OC)oc(=O)c23)cc1,-16,-6,-9,-7,-9,28*,52*,Fam108b ABPP HTS=85*
CN(C)c1cccc(C(=O)OCC(=O)NCC2CCCO2)c1 (centres undefined),-2,24,-4,6,-3,1,·,
N[C@H](CSCc1ccccc1)C(=O)Nc1ccc([N+](=O)[O-])cc1,-2,-7,26*,-2,7,29*,-5,
SMILES,PAFAH1B3 inh,PAFAH2 FP inh,PME-1 inh,pPAFAH FP inh,PAFAH1B2 FP inh,Fam108B counter,Fam108b confirm,others
CCCCn1c(=O)nc2n(-c3ccc(OC)cc3)c3ccccc3cc-2c1=O,1,5,-2,2,2,42*,1,
CCCSc1nnc(NC(=O)c2sc3nc(-c4cccs4)ccc3c2N)s1,11,10,42*,10,10,22*,-107,
COc1ccc2[nH]c(=O)c(-c3nnn(-c4ccc(Cl)c(Cl)c4)n3)cc2c1,·,·,1,7,·,0,·,
C/C(=N\Nc1ccc(C(=O)O)cc1)c1ccc2c(c1)Nc1ccccc1S2,26*,25,28*,34*,8,30*,27*,
Cc1cccc(OCCn2cc(/C=N/NC(=O)c3ccncc3)c3ccccc32)c1,23,-15,27*,28*,7,30*,7,
CCC1CCCCN1CCCNC(=O)c1ccc(CS(=O)(=O)c2ccc(Br)cc2)o1 (centres undefined),4,-7,-5,2,3,-1,·,
Cc1ccc2c(CC(=O)Nc3ccc(F)c(S(=O)(=O)N4CCOCC4)c3)coc2c1,2,-6,-6,2,-4,·,·,
O=C(CSc1ccccc1)N1CCN(C(=O)c2ccco2)CC1,4,5,0,5,5,1,·,
CN(C)c1ccc(NC(=O)Nc2csc3ccccc23)cc1,·,·,19,15,·,19*,27*,
O=C1c2ccc([N+](=O)[O-])cc2C(=O)N1c1ccc(Cl)cn1,3,4,2,-3,0,0,·,
CCCCOc1ccc(S(=O)(=O)N2CCN(c3ccc(N4CCN(CC)CC4)nn3)CC2)cc1,5,4,5,-2,0,2,·,
CC(=O)Nc1ccc(NC(=O)COC(=O)c2c(-c3ccccc3)noc2C)cc1,3,8,5,-4,6,·,·,
Cc1ccc(CO/N=C/C2=C(Cl)c3ccccc3CC2)cc1,3,-2,-8,3,5,-1,·,
CCOc1ccc2[nH]c(=O)c(CN(Cc3nnnn3Cc3ccco3)C3CCCCC3)cc2c1,8,8,1,1,2,-3,·,
CSCC[C@H](NC(=O)[C@H]1CC[C@H](CNC(=O)[C@@H](N)Cc2ccccc2)CC1)C(=O)O,16,4,1,-5,4,3,·,
Cc1c(C(=O)N2CCN(Cc3ccccc3)CC2)oc2c1C(=O)CC(C)(C)C2,4,4,1,3,1,2,·,
O=C(O)C1(c2ccccc2)CCN(S(=O)(=O)c2ccccc2)CC1,6,-2,-5,5,16,-4,·,
O=C(OCC(=O)N1CCN(c2ccccc2)CC1)C1CCCN1S(=O)(=O)c1ccc(Cl)cc1 (centres undefined),8,3,·,·,4,·,·,
CN(C)c1cccc(C(=O)OCC(=O)NC(=O)NCc2ccccc2)c1,10,-2,·,6,2,·,·,
CCOC(=O)c1ccc2c(c1)C1C=CCC1C(C(=O)O)N2 (centres undefined),·,·,-24,83*,·,56*,33*,Fam108b ABPP HTS=0
COc1ccccc1/C=C1\S/C(=N/NC(=O)c2cccc(Br)c2)NC1=O,15,41*,8,17,17,21*,17,

# From PubChem
